Measurements from PubChem BioAssay (EPA / NIEHS).
“And” between values parts separate entries of the source, which are not always exact repeats. Identical values can stand only once. Where a structure was tested more than once in an assay, its records may differ in their call. The source made the active and inactive calls. The calls were made as follows: active = hit-call score of the fitted dose curve at least 0.9, where 1 is the maximum; inactive = score below 0.9.

target: Hypoxia-inducible factor 1-alpha (Homo sapiens) (UniProt Q16665); assay: ATG_HIF1a_CIS: Attagene CIS-FACTORIAL HepG2 Assay for human Hypoxia Inducible Factor 1 (HIF1A) (AID 2282951); details: HepG2 Attagene cis-factorial HIF1a reporter transcription; actives raise or lower the signal
Description: ATG_CIS is a cell-based, multiplexed-readout assay that uses HepG2, a human liver cell line, with measurements taken at 24 hours after chemical dosing in a 24-well plate.ATG_HIF1a_CIS is one of 52 assay component(s) measured or calculated from the ATG_CIS assay. It is designed to make measurements of mRNA induction, a form of inducible reporter, as detected with fluorescence intensity signals by Reverse transcription polymerase chain reaction (RT-PCR) and Capillary electrophoresis technology.Data from the assay component ATG_HIF1a_CIS was analyzed into 1 assay endpoint. This assay endpoint, ATG_HIF1a_CIS, was analyzed with bidirectional fitting relative to DMSO as the negative control and baseline of activity. Using a type of inducible reporter, measures of mRNA for gain or loss-of-signal activity can be used to understand the reporter gene at the transcription factor-level as they relate to the gene HIF1A. Furthermore, this assay endpoint can be referred to as a primary readout, because this assay has produced multiple assay endpoints where this one serves a reporter gene function. To generalize the intended target to other relatable targets, this assay endpoint is annotated to the dna binding intended target family, where the subfamily is basic helix-loop-helix protein.
Human liver HepG2 cells are transiently transfected with multiple reporter transcription units (MRTUs) in 6-well plates using FuGene 6 reagent (Roche; 3 ml FuGene/1 mg DNA). The MRTU constructs are regulated by a cis-regulating element (promoter). […] A major difference between the CIS and TRANS system is that in CIS activities of endogenous TFs are measured, whereas the TRANS assay evaluates changes in activities of exogenous, chimeric NR-Gal4 proteins. […] At the end of 24 hour incubation, total RNA was isolated using TriZol reagent (Invitrogen). The isolated RNA is then reverse-transcribed using oligo(dT) primer and Mo-MLV reverse transcriptase (Invitrogen) with DNAse I (Ambion) treatment for 30 min. The one-tenth of the produced cDNA was amplified by PCR using Taq DNA polymerase (Invitrogen) and two reporter sequence-specific primers. The PCR products were fluorescently labeled by primer extension with 6-arboxyfluorescein (6-FAM) 5'-labeled reporter sequence-specific primer (2 min at 95 C, 20 s at 68 C and 10 min at 72 C) and these products were digested with 5U of HpaI (New England Biolabs) for 2h at 37 C. The fragments were purified using Qiaquick PCR columns (Qiagen), analyzed on an ABI 3130xL genetic analyzer (Applied Biosystems) with peak positions identified by using a set of X-rhodamine (ROX)-labeled MapMarker1000 molecular weight standards (BioVentures). The raw capillary electrophoresis data was processed using Attagraph software (Attagene).

Chain of Hypoxia-inducible factor 1-alpha (Homo sapiens) (Q16665 whole entry, looked up): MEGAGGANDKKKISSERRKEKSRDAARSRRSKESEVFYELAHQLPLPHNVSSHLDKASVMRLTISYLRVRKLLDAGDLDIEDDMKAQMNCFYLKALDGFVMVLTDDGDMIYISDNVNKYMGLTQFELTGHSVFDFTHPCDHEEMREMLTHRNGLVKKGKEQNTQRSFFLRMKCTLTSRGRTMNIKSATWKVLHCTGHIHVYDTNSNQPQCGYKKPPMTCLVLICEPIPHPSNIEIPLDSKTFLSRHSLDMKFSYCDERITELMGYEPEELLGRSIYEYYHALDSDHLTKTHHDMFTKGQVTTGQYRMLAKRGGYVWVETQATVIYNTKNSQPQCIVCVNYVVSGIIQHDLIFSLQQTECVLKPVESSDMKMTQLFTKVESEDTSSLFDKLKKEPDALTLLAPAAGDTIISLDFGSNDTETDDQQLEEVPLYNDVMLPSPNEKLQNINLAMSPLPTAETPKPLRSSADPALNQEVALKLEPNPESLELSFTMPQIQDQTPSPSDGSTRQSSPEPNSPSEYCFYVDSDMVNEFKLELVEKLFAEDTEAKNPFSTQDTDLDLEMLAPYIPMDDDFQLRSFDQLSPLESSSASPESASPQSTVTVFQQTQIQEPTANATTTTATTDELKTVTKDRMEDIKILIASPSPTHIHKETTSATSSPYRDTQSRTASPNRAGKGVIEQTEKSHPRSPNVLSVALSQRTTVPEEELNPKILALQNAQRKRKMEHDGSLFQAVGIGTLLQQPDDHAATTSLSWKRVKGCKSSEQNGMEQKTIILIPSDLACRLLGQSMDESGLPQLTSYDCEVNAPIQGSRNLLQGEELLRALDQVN

Compound | outcome | AC50
CCC(O)=C1C(=O)CC(C(=O)O)CC1=O (stereo not given) | inactive | 
OB(O)O | inactive | 
CC(C)(c1ccc(O)cc1)c1ccc(O)cc1 | inactive | 179 µM (active)
S=C(S)NCCNC(=S)S.[Mn+2].[S-]C([S-])=NCCN=C([S-])[S-].[Zn+2] | inactive | 18.3 µM (active) and 976 nM (active)
CCCCOC(=O)C(C)Oc1ccc(Oc2ccc(C(F)(F)F)cn2)cc1 (stereo not given) | inactive | 
C#C[C@]1(O)CC[C@H]2[C@@H]3CCC4=CC(=O)CC[C@@H]4[C@H]3CC[C@@]21CC | inactive | 3.15 µM (active)
C#CCOC(=O)[C@@H](C)Oc1ccc(Oc2ncc(Cl)cc2F)cc1 | inactive | 
CCCOC(=O)NCCCN(C)C | inactive | 
C[C@]12C[C@H](O)[C@H]3[C@@H](CCC4=CC(=O)CC[C@@]43C)[C@@H]1CC[C@@H]2C(=O)CO | inactive | 55.9 µM (active)
COc1c(Cl)ccc(Cl)c1C(=O)O | inactive | 
c1ccc2[nH]c(-c3cscn3)nc2c1 | inactive | 
Cc1nn(C)c(Oc2ccccc2)c1C=NOCc1ccc(C(=O)OC(C)(C)C)cc1 | inactive | 
COC(=O)c1ccccc1S(=O)(=O)NC(=O)Nc1nc(OC(F)F)cc(OC(F)F)n1 | inactive | 
CCC(C)OC(=O)N1CCCCC1CCO (stereo not given) | inactive | 
CCOC(=O)NCCOc1ccc(Oc2ccccc2)cc1 |  | 86 µM (active)
c1ccc(Nc2ccccc2)cc1 | inactive | 100 µM (active)
C[C@]12CC[C@@H]3c4ccc(O)cc4C[C@@H](CCCCCCCCCS(=O)CCCC(F)(F)C(F)(F)F)[C@H]3[C@@H]1CC[C@@H]2O (stereo not given in full) | inactive | 

Compound | outcome | AC50
CN(C)C(=O)Nc1ccc(Cl)c(Cl)c1 | inactive | 62.6 µM (active)
COC(=O)c1ccc(I)cc1S(=O)(=O)NC(=O)Nc1nc(C)nc(OC)n1 | inactive | 
O=C(c1ccccc1)C1CCCCC1 | inactive | 
S=C([S-])NCCNC(=S)[S-].[Mn+2] | inactive | 
CCSC(=O)N(CC(C)C)CC(C)C | inactive | 
CCCCOC(=O)[C@@H](C)Oc1ccc(Oc2ccc(C(F)(F)F)cn2)cc1 | inactive | 
COC(=O)c1ccc(CNS(C)(=O)=O)cc1S(=O)(=O)NC(=O)Nc1nc(OC)cc(OC)n1 | inactive | 
CCCN(CCC)C(=O)SCC | inactive | 
COCCO | inactive | 
O=C(O)c1ccccc1 | inactive | 
CCNc1nc(N)nc(Cl)n1 | inactive | 
CCCCC(CC)COC(=O)c1ccccc1C(=O)O (stereo not given) | inactive | 
COc1nc(C)nc(NC(=O)NS(=O)(=O)c2ccccc2OCCCl)n1 | inactive | 
CCCCC(CC)CN1C(=O)C2C3C=CC(C3)C2C1=O (stereo not given) |  | 50 µM (active)
CCCCOCCOCCOCc1cc2c(cc1CCC)OCO2 | inactive | 
Oc1ccc(C(c2ccc(O)cc2)C(Cl)(Cl)Cl)cc1 | inactive | 
COC(=O)c1cccc(C)c1S(=O)(=O)NC(=O)Nc1nc(OCC(F)(F)F)nc(N(C)C)n1 | inactive | 
